The values that follow come from PubChem BioAssay (NCATS).

Activity calls are given as the source filed them. The call rests on the fitted dose curve; in most records, active means well fitted curve in the direction sought with a large enough effect; inconclusive means small, poorly fitted or top-dose-only effect, or another doubt; inactive means no such curve, though single readings can be large or run the other way.

The target of the assay is Hexokinase-4 (Homo sapiens) + Glucokinase regulatory protein (Homo sapiens) (UniProt P35557+Q14397). The assay can be described thus: qHTS assay for inhibitors of recombinant human GCK-GKRP interaction: HTRF assay (AID 743207). The conditions noted are these: recombinant GCK-GKRP HTRF binding, 60 min; series mostly up to 57.5 µM. An excerpt: Glucokinase (GCK) is a glucose sensor in hepatocytes and pancreatic beta-cells. Hepatic GCK is regulated by glucokinase regulatory protein (GKRP), which is predominantly localized to the liver. GKRP binds to GCK inhibiting its activity in the fasting state while in the presence of glucose the GKRP is displaced. There is an additional layer of regulation by fructose 1-phosphate and fructose 6-phosphate, which inhibit and enhance the GCK-GKRP interaction, respectively. GCK plays a role in glucose homeostasis and there is an interest in the development of strategies to activate GCK to lower blood glucose levels in type 2 diabetes. To date the majority of effort has focused on direct activation of GCK and the assays developed herein look to activate GCK by inhibiting its binding to GKRP. A compound that inhibits the interaction of GCK with GKRP could be important for the treatment of diabetes and can also be used as a tool compound to further elucidate GCK-GKRP biology. To that end, we have developed an HTS biochemical assay using HTRF technology for to interrogate the GCK-GKRP interaction. This assay was screened against a small compound library to look for modulators of activity.
Hexokinase-4 (Homo sapiens) + Glucokinase regulatory protein (Homo sapiens), sequence (P35557 whole entry, looked up): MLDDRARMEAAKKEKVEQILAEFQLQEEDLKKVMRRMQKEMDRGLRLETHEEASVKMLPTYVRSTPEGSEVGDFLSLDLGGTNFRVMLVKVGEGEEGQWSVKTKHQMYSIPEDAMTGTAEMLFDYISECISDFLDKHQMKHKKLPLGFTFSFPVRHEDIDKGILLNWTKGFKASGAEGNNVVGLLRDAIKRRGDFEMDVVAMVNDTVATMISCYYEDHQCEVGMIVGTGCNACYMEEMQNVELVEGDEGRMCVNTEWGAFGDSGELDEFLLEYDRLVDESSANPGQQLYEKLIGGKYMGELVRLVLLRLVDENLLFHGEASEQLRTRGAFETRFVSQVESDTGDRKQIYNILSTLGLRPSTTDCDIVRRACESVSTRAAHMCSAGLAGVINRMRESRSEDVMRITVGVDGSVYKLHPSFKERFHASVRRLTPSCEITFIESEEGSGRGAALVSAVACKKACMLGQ
Hexokinase-4 (Homo sapiens) + Glucokinase regulatory protein (Homo sapiens), sequence (Q14397 whole entry, looked up): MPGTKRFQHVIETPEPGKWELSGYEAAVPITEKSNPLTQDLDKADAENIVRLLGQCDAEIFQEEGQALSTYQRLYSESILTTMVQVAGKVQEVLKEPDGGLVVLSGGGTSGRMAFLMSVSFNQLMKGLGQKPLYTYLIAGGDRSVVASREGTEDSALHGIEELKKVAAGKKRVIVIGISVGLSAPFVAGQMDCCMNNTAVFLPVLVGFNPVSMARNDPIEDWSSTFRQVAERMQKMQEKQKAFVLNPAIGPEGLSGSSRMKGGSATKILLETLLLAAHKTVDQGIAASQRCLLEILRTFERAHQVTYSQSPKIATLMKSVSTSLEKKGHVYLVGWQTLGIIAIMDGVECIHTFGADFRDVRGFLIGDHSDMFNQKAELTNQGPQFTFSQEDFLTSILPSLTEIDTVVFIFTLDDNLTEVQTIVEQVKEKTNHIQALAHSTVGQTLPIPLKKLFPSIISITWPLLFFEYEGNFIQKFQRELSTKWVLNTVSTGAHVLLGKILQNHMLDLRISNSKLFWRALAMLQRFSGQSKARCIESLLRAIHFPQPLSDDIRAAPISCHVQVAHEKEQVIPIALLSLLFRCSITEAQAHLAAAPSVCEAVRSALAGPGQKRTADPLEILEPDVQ
3 uL of 5 nM GST-GCK and 5 nM FLAG-GKRP proteins with 2 uM S6P (columns 1-2, 4-48; Millipore, Billerica, MA) are dispensed into Greiner, white solid-bottom 1536-well assay plates; columns 3 receive buffer without GCK as a control for maximum inhibition. Buffer contains 2 mM MgCl2, 25 mM KCl, 25 mM Hepes, 1 mM DTT, 0.1% Tween 20 and 0.025% BSA and the pH was adjusted to 7.1. Compounds (23 nL) are then transferred via Kalypsys pin tool equipped with 1536-pin array (10 nL slotted pins, V&P Scientific, San Diego, CA). The library compounds are in columns 5-48 and columns 1-4 serve as controls with DMSO in columns 1 and 3 and 26 mM 1:1.5 fold serial of gluckokinase activator (GKA-EMD) in column 2 and 26 mM of the glucokinase activator (GKA-EMD) in column 4. Following addition of compound, 1 uL of detection antibodies (anti-Flag XL 665 and anti-GST K in reconstitution buffer from Cisbio, Bedford, MA; 0.7 ng/well and 0.0945 ng/well, respectively) is added, and the mixture is allowed to equilibrate for 60 minutes at room temperature. Data are normalized to DMSO-treated control columns with (maximum signal) and without (minimum signal) enzyme. Plates were read on an Envision plate reader (PerkinElmer, Shelton, CT, USA) with excitation at 320 nm and dual-wavelength detection at the Fret donor wavelength (615 nm) and the FRET acceptor wavelength (665 nm).
With `NCC(O)c1cc(O)c(O)cc1F` (stereo not given), the result was inactive.

Consider `CO[C@H]1CC=C2CCN3CCC4=C(CC(=O)OC4)[C@]23C1`, for which the outcome was inactive.

Regarding `CC1(C(=O)O)C2CCC(O2)C1(C)C(=O)O` (stereo not given), the result was inactive.

For the molecule `C[N+](C)(C)CC#CCN1CCCC1=O`, the outcome was inactive.

`NNC(N)=O`: the result was inactive.

For `CCCN(CCC)[C@@H]1CCc2cccc(O)c2C1`, the outcome was inactive.

Consider `CN1CC[C@@]2(C)c3cc(O)ccc3N(C)C12` (stereo not given in full), for which the outcome was inactive.

Take `COc1ccc2c(c1)C13CCCCC1C(C2)N(C)CC3` (stereo not given): the outcome was inactive.

Turning to `CCCN1CCC[C@@H](c2cccc(O)c2)C1`, the result was inactive.

Regarding `Cc1sc2ccccc2c1CC1=NCCN1`, the outcome was inactive.

In the case of `COc1ccc2c(c1)/C(=C/c1cnc[nH]1)C(=O)N2`, the outcome was inactive.

As for `CC(Cc1ccc(OCC(=O)O)cc1)NCC(O)c1cccc(Cl)c1` (stereo not given), the outcome was inactive.

Consider `NNC(=O)c1ccc(O)cc1`, for which the outcome was inactive.

Turning to `CC(C)(C)c1o[nH]c(=O)c1CC(N)C(=O)O` (stereo not given), the result was inactive.

Regarding `CCCN(CCC)CCc1ccc(O)c(O)c1`, the result was inactive.

Turning to `c1ccc2c(c1)[I+]c1ccccc1-2`, the outcome was inactive.

With `NCCc1ccc(S(=O)(=O)F)cc1`, the result was inactive.

As for `NC(Cc1ccc(N(CCCl)CCCl)cc1)C(=O)O` (stereo not given), the result was inactive.

In the case of `C=CCN1CCc2cccc3c2[C@H]1Cc1ccc(O)c(O)c1-3`, the outcome was inactive.

As for `CC(=O)c1c(O)c(C)c(O)c(Cc2c(O)c3c(c(C(=O)/C=C/c4ccccc4)c2O)OC(C)(C)C=C3)c1O`, the result was inactive.

As to `NC(=O)c1ccc(OCC(O)CN2CC=C(c3ccc(F)cc3)CC2)cc1` (stereo not given), the result was inactive.

For the molecule `CC(C)(C)c1cc(C=C(C#N)C#N)cc(C(C)(C)C)c1O`, the outcome was inactive.

As for `CN1CCc2cccc(Cl)c2CC1`, the result was inactive.

Regarding `N=C(N)c1ccc(CS(=O)(=O)F)cc1`, the outcome was inactive.

`CCCn1c(=O)c2[nH]c(C3CCCC3)nc2n(CCCOC(=O)c2ccc(S(=O)(=O)F)cc2)c1=O`: the result was inactive.

Turning to `C[N+]1(C)CCN(c2ccccc2)CC1`, the outcome was inactive.

For `C[N+](C)(C)CC#CCOC(=O)Nc1cccc(Cl)c1`, the outcome was inactive.

Consider `NCCCP(=O)(O)O`, for which the outcome was inactive.

Regarding `Oc1ccc2c3c1O[C@H]1c4[nH]c5ccccc5c4C[C@@]4(O)C(C2)N(CC2CC2)CCC314` (stereo not given in full), the result was inactive.

`O=C1C=CC(=O)C=C1`: the result was inactive.

With `CN1CCc2cc(O)cc3c2[C@H]1Cc1ccc(O)c(O)c1-3`, the outcome was inactive.

Turning to `Cc1o[nH]c(=O)c1CC(N)C(=O)O` (stereo not given), the outcome was inactive.

As to `COc1ccc2c(c1)[C@@]13CCCC[C@H]1[C@@H](C2)NCC3`, the outcome was inactive.

As to `C=CCN(C1=NCCN1)c1c(Cl)cccc1Cl`, the outcome was inactive.

Take `COc1ccc2c(c1O)-c1cccc3c1[C@@H](C2)N(C)CC3`: the result was inactive.

As for `N[C@@H](Cn1ccc(=O)[nH]c1=O)C(=O)O`, the result was inactive.

For the molecule `CN(C(=O)Cc1ccc(Cl)c(Cl)c1)C(CN1CCCC1)c1cccc(OCC(=O)O)c1` (stereo not given), the result was inactive.

Regarding `CNc1ccc2oc(C[C@H]3O[C@@]4(CC[C@H]3C)O[C@H]([C@H](C)C(=O)c3ccc[nH]3)[C@H](C)C[C@H]4C)nc2c1C(=O)O`, the result was inactive.

For `O=[N+]([O-])/C=C/c1ccc2c(c1)OCO2`, the outcome was inactive.

As for `NC(=O)COc1c(F)cc(SCCNS(=O)(=O)c2ccccc2)cc1F`, the outcome was inactive.
